# According to PubChem BioAssay:
# “And” between values parts separate entries of the source, which are not always exact repeats. Equal values may be shown once. The source made the active and inactive calls.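 Rule for the calls, unless noted: active = z-score of at least 1.8 in each of two replicates, scored against plate mean and spread of sample wells; inactive = the rest.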
# Legend:
# [1] = suppressors of polyQ aggregation in yeast, 75Q-TubU reporter (AID 1593); details: Yeast 75Q polyglutamine aggregation reporter
# [2] = inhibitors of mitochondrial cytochrome c release, biochemical, purified mitochondria (AID 1603); details: stronger effect = lower value;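 note: mouse liver mitochondria challenged with calcium chloride; signal normalized to the plate average as 100%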
# [3] = inhibitors of polyQ protein aggregation (AID 1604); details: polyglutamine-induced protein aggregation inhibition assay; stronger effect = higher value; tested at 2.5 µM
# [4] = stimulators of nuclear beta-catenin in C2C12, primary screen, imaging, WNT3A-conditioned medium, mouse C2C12, NPC library (AID 1117326; in the data active = nuclear beta-catenin stimulation mostly above about 4.2%, no sharp cut-off; inactive = mostly below about 10%); details: stronger effect = higher value
# [5] = stimulators of insulin release from INS-1E, primary screen, cell-based, 5 mM glucose, NPC library (AID 1117329;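 active = compound raises insulin release from rat beta cells at 5 mM glucose, no numeric limit stated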); details: rat INS-1E insulin secretion, at 10 µM, stronger effect = higher value
# [6] = growth inhibition of GSK3B-pretreated HCT116 cells – cell-based, CellTiter-Glo, 0.2 to 20 µM (AID 1117336;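 active = compounds lowering colon cancer cell viability after pretreatment blocking the GSK3B kinase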); details: HCT116 viability after GSK3B inhibitor, at 20 µM, stronger effect = higher value
# [7] = inhibition of endothelial tube formation, primary screen, imaging, VEGF stimulated, CD31 staining, tube area, NPC library (AID 1117340;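 active = compound that reduces growth-factor-driven endothelial tube area in a mixed cell culture, no cutoff stated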); details: VEGF-stimulated ADSC/ECFC co-culture, at 10 µM, stronger effect = higher value
# [8] = glucagon-like peptide 1 release enhancers, primary assay, NCI-H716 cell line, NPC library (AID 1117341;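 active = compound raises GLP1 secretion from the human gut endocrine cells, with no numeric limit stated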); details: NCI-H716 cells, at 10 µM, stronger effect = higher value
# [9] = HCT116 colon cancer cell growth inhibition, primary screen, CellTiter-Glo luminescence, NPC library (AID 1117342;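 active = compounds that lower survival of HCT116 colon cancer cells in the luminescence readout, no numeric limit stated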); details: at 20 µM (top of the series)
# [10] = CellTiter-Glo luminescent readout of SW480 viability loss, NPC library primary (AID 1117343;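 active = compounds that lower viability of the colon cancer cells in the luminescence readout, with no numeric limit stated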); details: CellTiter-Glo luminescence; at 20 µM (top of the series)
# [11] = decreased DLD-1 cellular survival, CellTiter-Glo luminescent readout, NPC compound collection, primary HTS (AID 1117346;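 active = compounds that lower survival of DLD-1 colon cancer cells in the luminescence readout, no cutoff given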); details: DLD-1 viability, CellTiter-Glo luminescence; at 20 µM (top of the series)
# [12] = biological target: 6-phosphogluconate dehydrogenase, decarboxylating (Homo sapiens) (UniProt P52209); test: 6PGD enzyme inhibitors, primary screen, biochemical, human, recombinant enzyme, NADPH absorbance (AID 1159550;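 active = at least 20% inhibition of 6-phosphogluconate dehydrogenase activity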); details: recombinant 6PGD, NADPH absorbance 341 nm; at 10 µM; stronger effect = higher value
# 6-phosphogluconate dehydrogenase, decarboxylating (Homo sapiens), sequence (P52209 whole entry, looked up): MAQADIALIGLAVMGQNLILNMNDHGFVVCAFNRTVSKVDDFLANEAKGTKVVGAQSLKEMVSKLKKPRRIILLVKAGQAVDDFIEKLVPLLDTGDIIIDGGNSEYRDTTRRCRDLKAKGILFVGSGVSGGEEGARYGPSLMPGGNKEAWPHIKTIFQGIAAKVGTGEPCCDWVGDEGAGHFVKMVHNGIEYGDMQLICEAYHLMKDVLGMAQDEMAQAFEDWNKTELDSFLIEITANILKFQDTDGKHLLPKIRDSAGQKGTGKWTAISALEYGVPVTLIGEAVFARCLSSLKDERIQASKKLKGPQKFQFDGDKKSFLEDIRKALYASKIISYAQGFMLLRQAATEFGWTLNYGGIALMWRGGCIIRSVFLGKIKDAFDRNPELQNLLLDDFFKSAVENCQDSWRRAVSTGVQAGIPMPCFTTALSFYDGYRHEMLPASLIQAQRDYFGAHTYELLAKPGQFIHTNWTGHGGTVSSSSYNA
# [13] = differential killing of epithelial or mesenchymal cells, primary screen, imaging, PC-3E GFP, TEM4-18 mCherry, co-culture (AID 1345086;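 active = compounds killing one labelled cell type while sparing the other, by normalised counts and ratio limits, not self-fluorescent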;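 for all read-outs here: cells exposed to compound for 72 h before imaging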;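 for red/green cell ratio (normalised): normalised mesenchymal count divided by normalised epithelial count so high means epithelial killing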); details: imaging cell counts, at 1 µM; for red/green cell ratio (normalised): actives lie on both sides
# [14] = test system: Aerobactin synthetase IucA (Klebsiella pneumoniae hvKP1); test: Biochemical IucA enzyme inhibition primary screen of the Spectrum library (AID 1346200; call rule not given here;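 note: 100% = wells without compound and 0% = wells lacking enzyme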); details: malachite green pyrophosphate, A620, at 8 µM, stronger effect = lower value
# [15] = sensitizers of A549 cells to miR-34 induction, primary screen, imaging, A549 dox-inducible miR-34, nuclei and caspase counts (AID 1347080;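 active = compounds whose cell count with miR-34 switched on is under 0.7 times the count with it off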); details: A549 miR-34 inducible, Hoechst nuclei count, 48 h
# [16] = survival rescue of mitochondrial mutant cells in low glucose, primary screen, MELAS cybrids, Rieske KO mouse fibroblasts, CellTiter-Glo (AID 1508586;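 active = mean z-score across replicates of 1.96 or higher in either the MELAS or the Rieske mutant cell line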;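 note: z relative to plate mean and SD of compound and empty wells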)
# [17] = biological target: NAD(+) hydrolase SARM1 (Homo sapiens) (UniProt Q6SZW1); test: SARM1 TIR NADase inhibitors, cell lysate, NAD-Glo luminescence (AID 1508614;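 active = compound whose remaining NAD level is above about 45 nM, limit read from the data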;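 note: higher remaining NAD means stronger inhibition of SARM1 NADase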); details: SAM-TIR HEK293T lysate NADase, at 1 µM, stronger effect = higher value
# NAD(+) hydrolase SARM1 (Homo sapiens), sequence (Q6SZW1 whole entry, looked up, the tested form may be a part): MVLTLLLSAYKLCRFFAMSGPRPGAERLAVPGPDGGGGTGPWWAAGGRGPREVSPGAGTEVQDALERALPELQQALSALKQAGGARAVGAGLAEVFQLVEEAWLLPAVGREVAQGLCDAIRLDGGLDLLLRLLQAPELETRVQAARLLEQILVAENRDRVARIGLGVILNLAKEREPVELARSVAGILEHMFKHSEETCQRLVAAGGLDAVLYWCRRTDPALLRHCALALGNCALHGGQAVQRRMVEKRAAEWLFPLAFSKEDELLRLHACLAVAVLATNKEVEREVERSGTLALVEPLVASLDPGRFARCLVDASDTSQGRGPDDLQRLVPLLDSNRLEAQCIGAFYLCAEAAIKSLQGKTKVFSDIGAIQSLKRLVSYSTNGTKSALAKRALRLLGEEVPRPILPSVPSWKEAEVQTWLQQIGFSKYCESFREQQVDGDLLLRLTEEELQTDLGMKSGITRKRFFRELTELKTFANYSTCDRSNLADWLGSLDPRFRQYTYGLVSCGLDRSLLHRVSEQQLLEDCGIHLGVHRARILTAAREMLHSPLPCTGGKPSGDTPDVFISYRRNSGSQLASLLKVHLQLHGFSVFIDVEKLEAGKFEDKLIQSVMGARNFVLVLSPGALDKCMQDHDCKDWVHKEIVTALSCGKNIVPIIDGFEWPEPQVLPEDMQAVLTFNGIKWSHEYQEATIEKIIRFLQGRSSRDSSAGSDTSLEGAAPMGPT
# [18] = biological target: Mitogen-activated protein kinase 7 (Homo sapiens) (UniProt Q13164); test: ERK5 transactivation activators in reporter cells, primary screen, cell-based, HTS (AID 1508626;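 active = luciferase signal above three times the same-plate solvent-only control wells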;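 note: luciferase driven by Gal4-ERK5 fusion binding five Gal4 sites before minimal TATA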); details: HeLa Gal4-ERK5 transactivation, 18 h, at 5 µM, stronger effect = higher value
# Mitogen-activated protein kinase 7 (Homo sapiens), sequence (Q13164 whole entry, looked up, the tested form may be a part): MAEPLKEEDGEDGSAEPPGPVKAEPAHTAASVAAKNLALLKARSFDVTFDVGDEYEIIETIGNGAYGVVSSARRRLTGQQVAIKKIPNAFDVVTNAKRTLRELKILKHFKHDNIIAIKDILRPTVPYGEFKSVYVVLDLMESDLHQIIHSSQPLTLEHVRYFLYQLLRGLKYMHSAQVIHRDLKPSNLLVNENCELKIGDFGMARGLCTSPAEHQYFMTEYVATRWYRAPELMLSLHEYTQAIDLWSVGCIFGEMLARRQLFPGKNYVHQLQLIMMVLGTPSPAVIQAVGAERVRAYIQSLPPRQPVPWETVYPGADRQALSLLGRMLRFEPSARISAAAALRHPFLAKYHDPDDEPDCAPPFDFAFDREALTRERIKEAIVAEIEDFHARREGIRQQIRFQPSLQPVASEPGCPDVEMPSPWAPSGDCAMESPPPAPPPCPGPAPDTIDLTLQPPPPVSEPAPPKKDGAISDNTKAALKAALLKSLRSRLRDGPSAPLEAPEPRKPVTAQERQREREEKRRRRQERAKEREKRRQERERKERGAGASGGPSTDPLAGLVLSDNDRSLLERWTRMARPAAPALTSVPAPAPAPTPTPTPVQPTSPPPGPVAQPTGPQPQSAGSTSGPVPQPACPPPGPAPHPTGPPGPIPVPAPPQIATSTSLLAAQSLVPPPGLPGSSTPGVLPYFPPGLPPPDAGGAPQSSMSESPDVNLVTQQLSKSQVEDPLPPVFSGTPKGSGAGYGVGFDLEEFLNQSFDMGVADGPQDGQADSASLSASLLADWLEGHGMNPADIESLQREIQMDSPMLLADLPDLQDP
# [19] = viability rescue of complex I mutant cybrids, primary screen, cell-based, galactose medium, ATP luminescence (AID 1645843); details: complex I mutant cybrid cells, 72 h, stronger effect = higher value;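 note: positive z means more ATP and so rescue of galactose-driven cybrid death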
# [20] = liver-stage malaria parasite growth inhibition, primary screen, cell-based, HepG2, luciferase luminescence, HepG2 viability (AID 624349; in the data active = parasite load remaining mostly below about 12%, no sharp cut-off; inactive = mostly above about 10%;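 note: 100% = mean of DMSO negative control wells on the same plate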); details: P. berghei liver stage in HepG2, luciferase luminescence, concentration not given here; parasite load remaining: stronger effect = lower value; viability: measured here: HepG2 viability without parasites
# [21] = measured here: epithelial PC-3E GFP cell survival
# [22] = measured here: mesenchymal TEM4-18 mCherry cell survival
# [23] = measured here: relative caspase fold change +Dox/-Dox
# [24] = measured here: total cells with miR-34 induction, stronger effect = lower value
# [25] = measured here: total cells without miR-34 induction
# [26] = MELAS cybrid survival, CellTiter-Glo 48 h, stronger effect = higher value
# [27] = Rieske KO mouse fibroblast survival, CellTiter-Glo 72 h
compound,measurement,setting,value
CC(Cc1ccc(O)cc1)NCC(O)c1cc(O)cc(O)c1 (stereo not drawn),score,[1],1.05
same,cytochrome c release ratio,[2],1.18
same,inhibition of aggregation,[3],70.4%
same,nuclear beta-catenin stimulation,[4]; at 10 µM,-1.3% (inactive)
same,nuclear beta-catenin stimulation,"[4]; stimulation, at 2 µM",-0.9%
same,insulin secretion stimulation,[5],0.5% (inactive)
same,viability decrease,[6],-4.2% (inactive)
same,tube area decrease,[7],18.4% (inactive)
same,GLP1 secretion stimulation,[8],1.7% (inactive)
same,inhibition of viability,[9],-2.93% (inactive)
same,viability decrease (inhibition),[10],-0.4% (inactive)
same,viability decrease (inhibition),[11],-21.3% (inactive)
same,inhibition,[12],-6.23% (inactive)
same,red/green cell ratio (normalised),[13],1.06 (inactive)
same,normalised cell number,[13]; [21],0.97
same,normalised cell number,[13]; [22],1.03
same,activity remaining,[14],110% (inactive)
same,fold change,[15]; stronger effect = lower value,1 (inactive) and 0.892 (inactive) and 0.893 (inactive)
same,fold change,[15]; [23],0.955 and 0.849 and 2.71
same,cell count,[15]; [24],10100 and 8600 and 10800
same,cell count,[15]; [25],10100 and 9640 and 12100
same,z-score,[16]; [26],0.566 (inactive)
same,z-score,[16]; [27],0.235
same,remaining NAD,[17],10 nM (inactive)
same,luciferase signal,[18],48 AU (inactive)
same,z-score,[19],-0.085 (inactive)
Cc1ncc(CNC(=O)N(CCCl)N=O)c(N)n1,parasite load remaining,[20],130% (inactive)
same,viability,[20],90.7%
same,nuclear beta-catenin stimulation,[4]; at 10 µM,3% (inactive)
same,nuclear beta-catenin stimulation,"[4]; stimulation, at 2 µM",-0.9%
same,insulin secretion stimulation,[5],0.3% (inactive)
same,viability decrease,[6],-0.8% (inactive)
same,tube area decrease,[7],28.9% (inactive)
same,GLP1 secretion stimulation,[8],-6% (inactive)
same,inhibition of viability,[9],-0.1% (inactive)
same,viability decrease (inhibition),[10],10.9% (inactive)
same,viability decrease (inhibition),[11],1.8% (inactive)
same,inhibition,[12],2.15% (inactive)
same,red/green cell ratio (normalised),[13],0.95 (inactive)
same,normalised cell number,[13]; [21],0.91
same,normalised cell number,[13]; [22],0.86
same,activity remaining,[14],107% (inactive)
same,fold change,[15]; stronger effect = lower value,0.981 (inactive)
same,fold change,[15]; [23],1.12
same,cell count,[15]; [24],6420
same,cell count,[15]; [25],6540
same,remaining NAD,[17],10 nM (inactive)
same,luciferase signal,[18],100 AU (inactive)
same,z-score,[19],-0.62 (inactive)
Clc1ccc(CO/N=C(\Cn2ccnc2)c2ccc(Cl)cc2Cl)c(Cl)c1,parasite load remaining,[20],88.3% (inactive) and 30.5% (inactive) and 1.97% (inactive)
same,viability,[20],76.2% and 91.5% and 53%
same,nuclear beta-catenin stimulation,[4]; at 10 µM,27.8% (inactive)
same,nuclear beta-catenin stimulation,"[4]; stimulation, at 2 µM",3.3%
same,insulin secretion stimulation,[5],-0.7% (inactive)
same,viability decrease,[6],101% (active)
same,tube area decrease,[7],109% (active)
same,GLP1 secretion stimulation,[8],25.7% (active)
same,inhibition of viability,[9],101% (active)
same,viability decrease (inhibition),[10],141% (active)
same,viability decrease (inhibition),[11],103% (active)
same,inhibition,[12],-14.7% (inactive)
same,red/green cell ratio (normalised),"[13]; counts scaled to control wells, 1 = unselective",1.02 (inactive)
same,normalised cell number,[13]; [21],1.03
same,normalised cell number,[13]; [22],1.05
same,activity remaining,[14],128% (inactive)
same,fold change,[15]; stronger effect = lower value,0.851 (inactive)
same,fold change,"[15]; stronger effect = lower value, cell number ratio, induced over uninduced",1.12 (inactive)
same,fold change,[15]; [23],1.03 and 1.16
same,cell count,[15]; [24],7740 and 6080
same,cell count,[15]; [25],6900 and 7140
same,z-score,[16]; [26],-0.195 (inactive) and 0.269 (inactive)
same,z-score,[16]; [27],0.707 and 1.28
same,remaining NAD,[17],10 nM (inactive)
same,luciferase signal,[18],52 AU (inactive)
same,z-score,[19],-2.53 (inactive)
CCCC1CCCCN1 (stereo not drawn),nuclear beta-catenin stimulation,[4]; at 10 µM,0.5% (inactive)
same,nuclear beta-catenin stimulation,"[4]; stimulation, at 2 µM",0.1%
same,insulin secretion stimulation,[5],-0.9% (inactive)
same,viability decrease,[6],-0.7% (inactive)
same,tube area decrease,[7],2.4% (inactive)
same,GLP1 secretion stimulation,[8],0% (inactive)
same,inhibition of viability,[9],-0.2% (inactive)
same,viability decrease (inhibition),[10],8% (inactive)
same,viability decrease (inhibition),[11],-1.85% (inactive)
same,inhibition,[12],18.6% (inactive)
CN1C(=O)CCS(=O)(=O)C1c1ccc(Cl)cc1 (stereo not drawn),score,[1],0.89
same,cytochrome c release ratio,[2],0.72
same,inhibition of aggregation,[3],72.7%
same,parasite load remaining,[20],65% (inactive) and 73.4% (inactive)
same,viability,[20],112% and 75.6%
same,nuclear beta-catenin stimulation,[4]; at 10 µM,0.2% (inactive)
same,nuclear beta-catenin stimulation,"[4]; stimulation, at 2 µM",3.4%
same,insulin secretion stimulation,[5],0.4% (inactive)
same,viability decrease,[6],-22.1% (inactive)
same,tube area decrease,[7],3.9% (inactive)
same,GLP1 secretion stimulation,[8],3.4% (inactive)
same,inhibition of viability,[9],-1.4% (inactive)
same,viability decrease (inhibition),[10],2.8% (inactive)
same,viability decrease (inhibition),[11],-11.9% (inactive)
same,inhibition,[12],-16% (inactive)
same,red/green cell ratio (normalised),[13],1.12 (inactive)
same,normalised cell number,[13]; [21],0.96
same,normalised cell number,[13]; [22],1.07
same,activity remaining,[14],123% (inactive)
same,z-score,[16]; [26],-0.135 (inactive) and 0.131 (inactive)
same,z-score,[16]; [27],0.8 and -0.00931
same,remaining NAD,[17],10 nM (inactive)
same,z-score,[19],0.35 (inactive) and 0.81 (inactive)
CC(CCc1ccccc1)NC(C)C(O)c1ccc(O)cc1 (stereo not drawn),score,[1],1.53
same,cytochrome c release ratio,[2],0.84
same,inhibition of aggregation,[3],63.6%
same,parasite load remaining,[20],75.2% (inactive) and 69.3% (inactive)
same,viability,[20],72.4% and 90.8%
same,nuclear beta-catenin stimulation,[4]; at 10 µM,-0.2% (inactive)
same,nuclear beta-catenin stimulation,"[4]; stimulation, at 2 µM",-0.9%
same,insulin secretion stimulation,[5],43.4% (active)
same,viability decrease,[6],-3.7% (inactive)
same,tube area decrease,[7],16.8% (inactive)
same,GLP1 secretion stimulation,[8],-0.5% (inactive)
same,inhibition of viability,[9],16.9% (inactive)
same,viability decrease (inhibition),[10],24.3% (inactive)
same,viability decrease (inhibition),[11],-7.8% (inactive)
same,inhibition,[12],14.2% (inactive)
same,red/green cell ratio (normalised),[13],1.03 (inactive)
same,normalised cell number,[13]; [21],1.2
same,normalised cell number,[13]; [22],1.24
same,activity remaining,[14],82.9% (inactive)
same,fold change,[15]; stronger effect = lower value,1.06 (inactive) and 0.798 (inactive)
same,fold change,[15]; [23],0.901 and 0.92
same,cell count,[15]; [24],10600 and 10000
same,cell count,[15]; [25],10000 and 12600
same,z-score,[16]; [26],0.615 (inactive)
same,z-score,[16]; [27],-0.62
same,remaining NAD,[17],10 nM (inactive)
same,luciferase signal,[18],40 AU (inactive)
same,z-score,[19],-0.555 (inactive)
O=C(CCCN1CCC2(CC1)C(=O)NCN2c1ccccc1)c1ccc(F)cc1,score,[1],1.06
same,cytochrome c release ratio,[2],1.21
same,inhibition of aggregation,[3],87%
same,nuclear beta-catenin stimulation,[4]; at 10 µM,0.4% (inactive)
same,nuclear beta-catenin stimulation,"[4]; stimulation, at 2 µM",5.7%
same,insulin secretion stimulation,[5],1.8% (inactive)
same,viability decrease,[6],51.6% (active)
same,tube area decrease,[7],-3.9% (inactive)
same,GLP1 secretion stimulation,[8],8% (inactive)
same,inhibition of viability,[9],60.5% (active)
same,viability decrease (inhibition),[10],95.2% (active)
same,viability decrease (inhibition),[11],83.7% (active)
same,inhibition,[12],-2.11% (inactive)
same,red/green cell ratio (normalised),[13],1.18 (inactive)
same,normalised cell number,[13]; [21],0.93
same,normalised cell number,[13]; [22],1.1
same,activity remaining,[14],110% (inactive)
same,z-score,[16]; [26],0.0809 (inactive) and 0.865 (inactive)
same,z-score,[16]; [27],-0.502 and 0.666
same,remaining NAD,[17],10 nM (inactive)
same,luciferase signal,[18],60 AU (inactive)
same,z-score,[19],-1.13 (inactive) and 1.23 (inactive) and -1.53 (inactive)
